Assay results reported in PubChem BioAssay.
Values without a mark were called inactive. For some of these results: Measured potencies and affinities stand elsewhere. Active and inactive are the calls of the source. Unless noted, no rule for the calls is given here.

Assays:
[1] = antimalarial activity against Dd2 strain (AID 2302;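 active = growth inhibition above 50% at the single 2 µM test dose, taken to imply half-maximal potency below 2 µM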;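 also: 0% = DMSO untreated growth and 100% = chloroquine plus artemisinin killed control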); conditions: P. falciparum Dd2 in RBCs, LDH growth readout, 72 h; at 2 µM; active compounds read high
[2] = HepG2 cytotoxicity, primary screen, cytotoxicity control for P. falciparum antimalarial project, cell-based, ATP luminescence (AID 2303;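 active = inhibition above 50%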;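 also: 0% = DMSO wells and 100% = digitonin-killed cells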); conditions: HepG2 viability, 24-48 h, at 10 µM, active compounds read high
[3] = target: L-lactate dehydrogenase (Plasmodium falciparum (isolate CDC / Honduras)) (UniProt Q27743); experiment: PfLDH activity inhibition – cell lysate, 3D7 strain, counter-screen for P. falciparum growth inhibition project (AID 2304);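 also: 0% = vehicle and 100% = reference inhibitor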; conditions: P. falciparum 3D7 crude extract, LDH APAD/NBT absorbance; at 2 µM; active compounds read high
L-lactate dehydrogenase (Plasmodium falciparum (isolate CDC / Honduras)), sequence (Q27743 whole entry, looked up): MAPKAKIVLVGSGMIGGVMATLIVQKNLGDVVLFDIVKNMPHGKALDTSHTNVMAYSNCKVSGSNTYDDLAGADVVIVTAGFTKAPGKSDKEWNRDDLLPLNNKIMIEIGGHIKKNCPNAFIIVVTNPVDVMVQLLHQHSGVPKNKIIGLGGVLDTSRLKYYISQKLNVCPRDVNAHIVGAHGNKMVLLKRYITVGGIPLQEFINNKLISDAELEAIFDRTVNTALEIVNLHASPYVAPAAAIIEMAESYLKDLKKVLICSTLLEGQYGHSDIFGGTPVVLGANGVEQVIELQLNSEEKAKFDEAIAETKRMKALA

[4] = inhibition of 3D7 malaria parasite growth – strain 3D7 (AID 2306);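 also: 0% = DMSO wells and 100% = chloroquine plus artemisinin control wells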; conditions: P. falciparum 3D7 erythrocytic growth, LDH absorbance, 72 h; at 2 µM; active compounds read high
[5] = target: Calcium-dependent protein kinase 1 (Plasmodium falciparum (isolate 3D7)) (UniProt P62344); experiment: PfCDPK1 kinase inhibitors, biochemical, TCAMS library (AID 1159585; cut-off not given, nearly all actives have IC50 up to about 0.98 µM;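 also: inhibitors leave more ATP so luminescence rises with inhibition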); conditions: recombinant PfCDPK1, Kinase-Glo ATP depletion luminescence
Calcium-dependent protein kinase 1 (Plasmodium falciparum (isolate 3D7)), sequence (P62344 whole entry, looked up): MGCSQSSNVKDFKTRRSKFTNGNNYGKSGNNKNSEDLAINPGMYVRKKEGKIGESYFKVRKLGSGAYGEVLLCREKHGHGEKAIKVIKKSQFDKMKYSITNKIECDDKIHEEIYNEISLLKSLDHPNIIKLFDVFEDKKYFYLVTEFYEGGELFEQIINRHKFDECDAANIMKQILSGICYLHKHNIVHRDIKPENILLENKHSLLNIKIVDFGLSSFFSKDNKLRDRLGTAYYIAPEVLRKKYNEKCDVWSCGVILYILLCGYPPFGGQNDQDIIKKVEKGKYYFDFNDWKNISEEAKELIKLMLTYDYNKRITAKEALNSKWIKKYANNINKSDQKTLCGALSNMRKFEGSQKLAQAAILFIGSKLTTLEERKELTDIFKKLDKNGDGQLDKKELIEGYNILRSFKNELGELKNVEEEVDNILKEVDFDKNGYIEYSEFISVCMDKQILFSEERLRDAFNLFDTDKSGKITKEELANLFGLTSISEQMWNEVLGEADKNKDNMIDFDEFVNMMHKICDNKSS

[6] = target: Plasmodium falciparum protein kinase 6 (PK6, PF3D7_1337100) (UniProt Q8IDW1); experiment: PfPK6 kinase inhibitors, biochemical, TCAMS library (AID 1159586); conditions: recombinant PfPK6, Kinase-Glo ATP depletion luminescence
Plasmodium falciparum protein kinase 6 (PK6, PF3D7_1337100), sequence (Q8IDW1 1-305): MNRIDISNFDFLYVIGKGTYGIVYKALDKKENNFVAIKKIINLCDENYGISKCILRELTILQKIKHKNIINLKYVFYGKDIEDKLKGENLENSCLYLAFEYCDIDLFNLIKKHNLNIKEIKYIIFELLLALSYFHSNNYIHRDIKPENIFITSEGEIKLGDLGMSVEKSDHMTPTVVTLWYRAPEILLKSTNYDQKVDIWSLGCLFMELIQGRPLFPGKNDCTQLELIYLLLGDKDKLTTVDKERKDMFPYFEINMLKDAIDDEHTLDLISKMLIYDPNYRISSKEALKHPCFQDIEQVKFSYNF

[7] = target: Protein kinase 7 (PK7), Plasmodium falciparum 3D7 (PF3D7_0213400) (UniProt Q7YTF7); experiment: inhibition of Plasmodium PK7 catalytic activity – biochemical, TCAMS antimalarial set, Kinase-Glo luminescence (AID 1159587); conditions: recombinant PfPK7, Kinase-Glo ATP depletion luminescence
Protein kinase 7 (PK7), Plasmodium falciparum 3D7 (PF3D7_0213400), sequence (Q7YTF7 1-343): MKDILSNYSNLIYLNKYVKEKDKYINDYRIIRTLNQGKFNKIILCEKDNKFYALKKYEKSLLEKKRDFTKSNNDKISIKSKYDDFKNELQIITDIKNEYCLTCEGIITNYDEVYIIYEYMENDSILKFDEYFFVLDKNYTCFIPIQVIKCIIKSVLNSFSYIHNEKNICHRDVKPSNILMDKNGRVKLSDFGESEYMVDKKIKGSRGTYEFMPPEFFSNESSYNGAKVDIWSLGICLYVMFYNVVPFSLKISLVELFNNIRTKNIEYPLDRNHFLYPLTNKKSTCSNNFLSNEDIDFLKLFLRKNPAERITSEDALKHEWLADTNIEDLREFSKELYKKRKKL

[8] = target: Calcium-dependent protein kinase 4 (Plasmodium falciparum (isolate 3D7)) (UniProt Q8IBS5); experiment: PfCDPK4 kinase inhibitors, biochemical, TCAMS library (AID 1159588; cut-off not given, nearly all actives have IC50 up to about 0.91 µM); conditions: recombinant PfCDPK4, Kinase-Glo ATP depletion luminescence
Calcium-dependent protein kinase 4 (Plasmodium falciparum (isolate 3D7)), sequence (Q8IBS5 whole entry, looked up): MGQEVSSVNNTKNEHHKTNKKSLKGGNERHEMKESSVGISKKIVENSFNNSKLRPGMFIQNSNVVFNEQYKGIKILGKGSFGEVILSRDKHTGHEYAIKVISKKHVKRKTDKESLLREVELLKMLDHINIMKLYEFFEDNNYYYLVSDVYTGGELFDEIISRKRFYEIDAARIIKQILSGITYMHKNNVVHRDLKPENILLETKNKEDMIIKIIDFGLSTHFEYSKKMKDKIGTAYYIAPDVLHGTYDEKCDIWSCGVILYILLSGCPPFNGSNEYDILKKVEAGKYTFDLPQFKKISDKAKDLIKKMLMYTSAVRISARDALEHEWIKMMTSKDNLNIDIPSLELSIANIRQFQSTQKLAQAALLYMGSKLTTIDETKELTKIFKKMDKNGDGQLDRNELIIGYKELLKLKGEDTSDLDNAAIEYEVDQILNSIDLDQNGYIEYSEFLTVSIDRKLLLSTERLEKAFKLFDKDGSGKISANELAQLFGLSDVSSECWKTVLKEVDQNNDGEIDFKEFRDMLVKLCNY

SMILES | growth inhibition [1] | inhibition [2] | inhibition [3] [%] | growth inhibition [4] | outcome [5] | outcome [6] | outcome [7] | outcome [8]
CCCNCc1ccc(-c2ccc(CN(CC3CCCO3)C(=O)COc3ccccc3Cl)cc2)nc1 (stereo not given) | 11% | 5% | -3 | 89% (active) | inactive | inactive | inactive | inactive
NCC1CCCN1Cc1cccc(-c2cccc(-c3nc4ccc(F)cc4[nH]3)c2)c1 (stereo not given) | 65% (active) | 10% | 5 | 101% (active) | inactive | inactive | inactive | inactive
O=C(NCc1ccc(F)cc1)Nc1ccc(-c2cccc(-c3nc4ccc(C(F)(F)F)cc4[nH]3)c2)cc1 | 92% (active) | 41% | 3 | 101% (active) | inactive | inactive | inactive | inactive
Cc1ccc(-c2ccn(Cc3ccc(OCc4ccccc4)cc3)n2)cn1 (tested in a mixture with another compound) | 92% (active) | 1% | -3 | 93% (active) | inactive | inactive | inactive | inactive
Cc1cc(C)c(NC(=O)N2CCCN(CCCCCNC(=O)/C=C/c3ccc(Cl)c(Cl)c3)CC2)c(C)c1 | -1% | 12% | 3 | 91% (active) | inactive | inactive | inactive | inactive
CN(C)CCCN1CCN(C(=O)c2cc3cc(-c4ccccc4)ccc3n2S(=O)(=O)c2ccccc2)CC1 | 94% (active) | 32% | 4 | 101% (active) | inactive | inactive | inactive | inactive
FC(F)(F)c1ccc2c(C=Cc3ccncc3)c[nH]c2c1 | 76% (active) | -12% | -2 | 98% (active) | inactive | inactive | inactive | inactive
CCN(CC)CCn1c(=N)n(CC(=O)c2ccc(-c3ccccc3)cc2)c2ccccc21 | 38% | 32% | 0 | 83% (active) | inactive | inactive | inactive | inactive
CC(C)CSc1cc(C(=O)Nc2cc(Cl)ccc2O)ccn1 | 34% | 36% | -2 | 100% (active) | inactive | inactive | inactive | inactive
Cc1nc2ccc(Nc3nccc(-c4c(-c5cccc(NC(=O)c6c(F)cccc6F)c5)nn5ccccc45)n3)cc2nc1C | 45% | 55% (active) | 0 | 91% (active) | inactive | inactive | inactive | inactive
CO/N=C(\C)c1ccc2c(c1)CCN(CCC1CCC(NC(=O)/C=C/c3ccc(F)cc3)CC1)CC2 (stereo not given) | 15% | 45% | 1 | 95% (active) | inactive | inactive | inactive | inactive
COc1ccc(O)c(C(=O)c2cnc3c(c2)c(-c2ccc(F)cc2)c(C#N)c(=O)n3C)c1 | 14% | 7% | -2 | 92% (active) | inactive | inactive | inactive | inactive
CC(C)CC(C)NC(=O)C1Cc2c([nH]c3ccc(F)cc23)C2(CCN(Cc3ccccc3)CC2)N1 (stereo not given) | 49% | 18% | 7 | 97% (active) | inactive | inactive | inactive | inactive
O=C(Nc1ccc(OC2CCN(Cc3ccc(F)cc3)C2)c(Cl)c1)c1ccco1 (stereo not given) | 97% (active) | 9% | -2 | 96% (active) | inactive | inactive | inactive | inactive
O=c1cc(NCCCNCc2cccc(OC(F)(F)C(F)F)c2)[nH]c2ccccc12 | 7% | 6% | -5 | 81% (active) | inactive | inactive | inactive | inactive
Cc1cccc2[nH]c(-c3ccc(-c4ccc(CNCc5cnn(-c6ccccc6)n5)cc4)cc3)nc12 | 99% (active) | 35% | -4 | 101% (active) | inactive | inactive | inactive | inactive
O=C(Nc1ccc(OC2CCN(Cc3ccccc3)CC2)c(Cl)c1)c1ccco1 | 96% (active) | 8% | 6 | 96% (active) | inactive | inactive | inactive | inactive
COC(=O)c1cccc(CNCc2ccc(-c3cccc(-c4nc5ccc(C(F)(F)F)cc5[nH]4)c3)cc2)c1 | 97% (active) | 5% | 6 | 102% (active) | inactive | inactive | inactive | inactive
COc1ccc(Nc2nc(NC3CCN(C)CC3)cc(-c3ccc(OC)cc3)n2)cc1 | 51% (active) | 62% (active) | 4 | 100% (active) | inactive | inactive | inactive | inactive
COc1ccc(Oc2ccc(-c3c(C)[nH]c(C)cc3=O)cc2)cc1 | 88% (active) | -12% | -3 | 93% (active) | inactive | inactive | inactive | inactive
